Screening results: PubChem, National Center for Advancing Translational Sciences (NCATS)
Sampled rows, rich in hits. Any-hit rate of the full collection: about 1.4%.
BRCA1 expr act – activators of BRCA1 expression | MCF7-BRCA1-FFLuc reporter, luminescence, 48 h; response scale: scaled: vehicle 0%, 10 µM genistein 100% | hit rate 1.1% among 380,000 | Potency, µM (top dose mostly 46.1 µM), most hits filed as activators; also: nearly all actives have a fitted effect of over 80% in size
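Compounds are tested at multiple concentrations on MCF7 BRCA1-luciferase reporter cells seeded at 2000 per well; after 48 h, a single luminescence end-point is taken and curves fitted to the normalized data.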
TCR act – activates T cell receptor signaling | primary human leukocytes, anti-CD3, IL-2 HTRF, 48 h | Potency, µM (titrated, usually from 9.22 µM), most hits filed as activators | 330,000 tested, under 10 active | AID 504894
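Primary human leukocytes were stimulated with a-CD3 beads plus compounds for 48 hr without co-stimulation; secreted IL-2 was quantified by HTRF using a-IL-2-K (europium cryptate) and a-IL-2-d2, excited at 320nm with acceptor emission read at 665nm.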
IL2 activator – activates IL-2 in a cell-based reporter assay. IL-2 activation reporter assay, cell-based qHTS; stimulated with anti-CD3/CD4/CD28 beads; in transgenic mouse T cells. activation, % (series mostly up to about 46 µM). hit rate 0.065% among 360,000. AID 652025; in the data active = activation above about 50%; inconclusive = mostly about 30% to 49%
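Readout is EGFP and DsRed signal by fluorescent plate cytometry after 18 h at 37 degrees C. Transgenic mouse T cells (750/well) received compound for 60 min before bead stimulation (anti-CD3, anti-CD4, anti-CD28); memory T cells served as non-tolerant control.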
p53 reactivation – re-activators of mutant p53. H1299 p53-A138V BP100-luciferase reporter, luminescence, 24 h. AID 504706. Potency, µM (series often up to 92.2 µM), actives largely listed as activators. hit rate 0.063% among 320,000; also: nearly all actives have a fitted effect of over 45% in size
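H1299 (p53-null), stable ts p53-A138V + BP100-Luc; 1000 cells/well, Opti-MEM/10% FBS; cpd 4 pt, 1:5; 24 h, 37 deg C, 5% CO2; detection reagent 10 min RT; luminescence.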
uPA generation – inhibitors of cell surface uPA generation | cell surface uPA generation assay, qHTS | Potency, µM (series often up to 38.3 µM), hits mostly inhibitors | hit rate 0.31% among 330,000 | AID 540303; active = well fitted inhibition curve with a large enough effect; inconclusive = small, poorly fitted or top-dose-only effect; inactive = no such curve, though single readings can be large or run the other way; tested in mouse RAW 264.7 cells; also: nearly all actives have a fitted effect of over 55% in size
A number is an active result; - = inactive; ? = inconclusive; . = no result given. Unless noted, calls follow the shape of the dose curve; as a rule, active = well fitted curve in the direction sought with a large enough effect; inconclusive = small, poorly fitted or top-dose-only effect, or another doubt; inactive = no such curve, though single readings can be large; an effect the other way counts as inactive or inconclusive.

SMILES	BRCA1 expr act	TCR act	IL2 activator	p53 reactivation	uPA generation
O=C(OCc1ccco1)c1ccc2c(c1)N(Cc1cccc(F)c1)C(=O)c1ccccc1S2	-	.	.	.	.
O=C(Nc1nnc(C2CC2)o1)c1ccc(S(=O)(=O)N2CCCc3ccccc32)cc1	-	-	-	?	6.3µM
COc1ccc(-c2nnc(SC(C)C(=O)Nc3ccc4c(c3)OCCO4)o2)cc1 (centres undefined)	10µM	-	-	?	?
COc1ccc(C(=O)Nc2ccc3[nH]ncc3c2)cc1	?	.	-	?	3.2µM
O=C(Nc1ccc(F)cc1C(F)(F)F)C1CCN(c2ncccn2)CC1	-	.	.	.	.
CCCCOc1ccccc1NC(=O)CC1Sc2ccccc2NC1=O (centres undefined)	-	.	.	.	.
Oc1ccc2ccccc2c1C=NCc1ccccc1	-	-	-	-	-
Cc1ccc(NC(=O)C2CCC(CNS(=O)(=O)c3csc(C(N)=O)c3)CC2)cc1Cl (centres undefined)	-	.	.	.	.
CC1CCc2c(C(=O)NCc3ccccn3)csc2C1 (centres undefined)	11.2µM	-	-	?	-
CC(C)(C)c1nnc(NC(=O)COc2ccc3c(c2)OCO3)s1	2.5µM	-	-	?	-
Cc1cc2nc(-c3ccc(SCC(=O)NC(C)C)nc3)[nH]c2cc1C	.	.	.	-	.
Cn1c(O)c(N=NC(=O)c2ccccc2O)c2ccccc21	-	-	-	?	-
CCCCOc1ccc2c(c1)C(=O)c1cc(O)ccc1-2	3.5µM	-	-	-	-
Cc1ccc(NC(=O)c2ccccc2)cc1	3.55µM	-	-	?	-
Cc1ccc(O)c(-c2cc(-c3ccc(F)cc3)no2)c1	-	-	-	.	10µM
COC(=O)COc1cccc2c(=O)n(CC(=O)N3CCCCC3)ccc12	-	-	-	-	-
Cc1ccccc1NC(=O)Cn1c(=O)n(CCCC(=O)NCc2ccc3c(c2)OCO3)c(=O)c2ccccc21	-	.	.	.	.
CCCSCCCNC(=O)C1CCN(c2nc3ccccc3nc2C(F)(F)F)CC1	-	.	.	.	.
COC(=O)c1c(NC(=O)c2cccs2)sc2c1CCC(C)C2 (centres undefined)	-	-	-	?	-
COc1cc2c(cc1OC)C(COc1ccccc1OC)N(C(=O)COc1ccc(Cl)cc1)CC2 (centres undefined)	-	.	.	.	.
Cc1ccc(-c2nc3ccsc3c(=O)o2)cc1	12.6µM	-	-	?	-
Cc1ccc(-c2cc(=O)c3ccccc3[nH]2)cc1	-	-	-	?	11µM
Fc1cccc(F)c1/C=C/c1ccc2ccccc2n1	-	-	-	22.4µM	-
Cc1cnc2ccc(I)cc2c1/C=C/c1ccc(N(C)C)cc1	-	.	.	.	.
CN(Cc1ccccc1)c1ncnc2c1cnn2-c1ccccc1	?	-	-	?	.
SMILES	BRCA1 expr act	TCR act	IL2 activator	p53 reactivation	uPA generation
O=C(CSc1ccccc1)NC1CCCCCC1	?	-	-	?	-
CCCn1c(=O)n(-c2cc(Cl)c(OC)cc2OC)c(=O)c2c3c(sc21)CN(C(C)=O)CC3	-	.	.	.	.
COc1c(C)cccc1C(=O)Nc1cccc2ccc(C)nc12	-	.	.	.	.
COc1cccc(-c2nnc(-c3ccc4ccccc4c3)o2)c1	?	-	-	.	-
COC(=O)CSc1nc2cc3c(cc2cc1C#N)OCO3	?	-	?	?	-
O=C(CSc1ncccn1)Nc1ccc2c(c1)CCC2	8.91µM	-	-	-	-
Cc1nc(NC(=O)c2cccnc2Cl)sc1C	3.16µM	-	-	.	-
COc1cccc(N/C=C/C(=O)c2ccc(C)cc2)c1	?	.	-	-	8.91µM
Cc1ccc(S(=O)(=O)N2CCCCC2CCNC(=O)C(=O)NCc2ccccc2)cc1 (centres undefined)	-	-	-	-	8.91µM
COc1cccc(-c2nnc(SCC(=O)N3CCOCC3)o2)c1	13µM	-	-	?	-
COc1cc(CN(C(=O)COc2ccccc2Cl)c2ccccn2)cc(OC)c1OC	-	.	.	.	.
CSc1ccccc1NC(=O)c1cc(-c2ccc3c(c2)OCO3)on1	-	-	-	-	-
C(=C\c1c[nH]c2ccccc12)/c1nccc2ccccc12	-	.	.	.	.
O=C(Nc1ccc(NC(=O)C2CCCCC2)cn1)c1ccco1	-	-	-	-	-
Cc1ccc(NC(=S)NC(=O)c2cccs2)cc1F	3.5µM	-	-	?	-
O=C(Nc1nnc([C@@H]2C[C@H](O)[C@@H](CO)O2)s1)c1cccc2ccccc12	8.91µM	.	-	.	.
CC(=O)c1cc2c(=O)c3ccccc3oc2nc1C	10µM	-	-	.	-
CCC(C(=O)Nc1ccc(C(C)C)cc1)n1nc(C)n2c(cc3cc(C)ccc32)c1=O (centres undefined)	-	.	.	.	.
CC(=O)Nc1ccc(/C=C/c2nc3ccccc3s2)cc1	-	.	.	.	.
COc1ccc2ccccc2c1/C=N/Nc1cccc(C(=O)O)c1	3.55µM	-	-	?	-
COC(=O)c1ccc(COc2cc(O)c3c(c2)OC(C)(C)CC3=O)cc1	-	-	-	-	-
Cc1nn(C)c(C)c1CNC(=O)Nc1ccc(Cl)cc1	6.31µM	.	-	-	-
COc1ccc(/C=C2\SC(=O)N(CCNC(=O)C3CC4C=CC3C4)C2=O)cc1 (centres undefined)	5.62µM	-	-	-	-
Cc1ccc2c(CNCc3ccco3)cc(=O)oc2c1	7.94µM	-	-	?	.
Cc1ccc(C(=O)NN=CC(=O)c2ccccc2)c(C)c1	?	.	-	-	?
SMILES	BRCA1 expr act	TCR act	IL2 activator	p53 reactivation	uPA generation
Cc1cc(C)n(-c2nc3ccccc3nc2Nc2cccc(C(F)(F)F)c2)n1	-	.	.	.	.
c1ccc2c(CSc3nnc(-c4ccncc4)o3)cccc2c1	-	-	-	-	.
COc1ccc(-c2nnc(SCC(=O)N3CCOCC3)o2)cc1	?	-	-	?	-
CCN1/C(=C/c2cc[n+](CCCS(=O)(=O)[O-])c3ccccc23)Sc2ccccc21	-	-	226.1	-	-
O=C(Nc1ccc2ncccc2c1)c1ccccc1Br	7.08µM	.	-	.	-
CN(C)c1ccc(/C=C(\C#N)c2ccccc2)cc1	2.82µM	-	-	?	0.891µM
O=C(CSc1nc2ccc(NC(=O)CSc3nnnn3-c3ccccc3)cc2s1)Nc1ccccc1	-	-	-	-	-
CCN(CC)S(=O)(=O)c1ccc2c(c1)N(CC(=O)N(C)Cc1ccccc1)C(=O)CO2	-	.	.	.	.
O=C(CSc1nc(-c2ccccc2)ns1)N1CCOCC1	3.98µM	-	-	-	-
O=C1/C(=C/c2cccs2)SC(=S)N1c1ccccc1	-	.	-	-	-
CN(C)c1cccc(C(=O)NC2CCCCCC2)c1	10µM	-	-	?	-
CCCCOc1ccc(CSc2ncn[nH]2)cc1	7.1µM	-	-	-	-
O=C(Nc1ccc2[nH]ncc2c1)c1ccccc1Cl	2.8µM	-	-	.	-
Cc1cc(NC(=O)Cc2ccccc2)no1	-	-	-	-	-
CC(Sc1ccc2c(c1)OCCO2)C(=O)Nc1ccc2c(c1)OCO2 (centres undefined)	-	-	-	-	-
